GluA2 TARP mod: modulators of GluA2-stargazin AMPA receptor complexes, primary screen, cell-based, membrane potential dye. Voltage-dependent calcium channel gamma-2 subunit (Mus musculus) + Glutamate receptor 2 …. HEK293 GluA2+stargazin, membrane potential dye (FDSS), glutamate EC50; hits were called plate by plate, in both directions. 40,000 tested, 3.5% active. calls only at 30 µM;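 active means any of four per-well response measures lying three or more SD from its plate-wide compound average, in either direction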
Target sequence (O88602 whole entry, looked up): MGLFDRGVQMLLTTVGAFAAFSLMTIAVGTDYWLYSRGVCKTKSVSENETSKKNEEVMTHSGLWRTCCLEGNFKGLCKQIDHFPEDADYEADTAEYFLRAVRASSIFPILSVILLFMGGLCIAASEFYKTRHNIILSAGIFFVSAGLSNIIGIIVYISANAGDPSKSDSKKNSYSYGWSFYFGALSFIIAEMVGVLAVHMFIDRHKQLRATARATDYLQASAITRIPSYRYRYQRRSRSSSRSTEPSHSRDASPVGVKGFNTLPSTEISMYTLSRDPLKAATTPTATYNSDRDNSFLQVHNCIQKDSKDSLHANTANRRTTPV
Target sequence (P19491 whole entry, looked up): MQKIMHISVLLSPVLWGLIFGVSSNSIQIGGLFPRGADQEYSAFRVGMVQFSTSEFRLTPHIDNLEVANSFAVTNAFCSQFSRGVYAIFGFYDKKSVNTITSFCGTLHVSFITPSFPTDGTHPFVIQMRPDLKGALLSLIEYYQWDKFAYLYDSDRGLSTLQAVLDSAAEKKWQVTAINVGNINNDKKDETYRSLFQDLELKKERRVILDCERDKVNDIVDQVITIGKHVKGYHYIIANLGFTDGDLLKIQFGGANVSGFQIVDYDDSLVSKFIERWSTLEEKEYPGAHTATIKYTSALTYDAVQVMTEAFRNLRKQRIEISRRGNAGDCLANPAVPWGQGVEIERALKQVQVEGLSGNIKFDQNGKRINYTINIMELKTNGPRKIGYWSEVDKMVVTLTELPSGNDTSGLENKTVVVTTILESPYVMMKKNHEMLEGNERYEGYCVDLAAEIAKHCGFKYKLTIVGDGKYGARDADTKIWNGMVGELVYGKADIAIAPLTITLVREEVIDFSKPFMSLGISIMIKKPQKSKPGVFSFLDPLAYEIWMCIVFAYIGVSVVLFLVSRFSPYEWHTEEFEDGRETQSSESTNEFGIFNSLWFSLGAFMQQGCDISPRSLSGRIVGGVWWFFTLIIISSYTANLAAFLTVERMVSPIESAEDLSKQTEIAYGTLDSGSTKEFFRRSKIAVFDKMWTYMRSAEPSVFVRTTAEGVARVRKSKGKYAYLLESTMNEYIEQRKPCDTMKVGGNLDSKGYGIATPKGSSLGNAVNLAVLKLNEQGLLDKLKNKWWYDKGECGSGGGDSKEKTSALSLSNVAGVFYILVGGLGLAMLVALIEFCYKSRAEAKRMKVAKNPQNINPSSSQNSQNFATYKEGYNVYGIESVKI
GIRK2 activator: activators of NPY4-receptor-primed GIRK2 channels, summary, cell-based, HEK293, thallium flux. G protein-activated inward rectifier potassium channel 2 (Homo sapiens), P48051. HEK293 GIRK2/NPY4 cells, thallium flux fluorescence. activation (% efficacy), % for hits at 37.5 µM. 34,000 tested, under 10 active;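 active means primary screen hit, no activity in plain HEK293 cells, and in GIRK2-only cells above 5% efficacy rising with concentration; inactive means the rest, including fluorescent compounds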;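 further: efficacy is normalized control-subtracted fluorescence 15 s after thallium addition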
An asterisk follows results filed as active; i = inactive; . = not tested or not shown; + = active, no number. This is one part of a sample in which hits are shown more often than they occur.

SMILES	GluA2 TARP mod	GIRK2 activator
COC(=O)c1ccc2c(=O)n(CCN3CCCCC3)c(=S)[nH]c2c1	i	i
O=C(Cn1cnc(-c2cccs2)cc1=O)NCc1ccccc1OC(F)(F)F	i	i
O=C(COc1cccc2c1CCN(Cc1ccccc1)C2=O)NC1CCCCC1	i	.
COc1ccc2c(=O)c(-c3ccccc3OC)coc2c1	+	i
O=C(Cc1csc(SCC(=O)c2ccccc2)n1)Nc1nccs1	.	i
COc1cc(NC(=O)Nc2ccc3c(c2)N(C(=O)C(C)C)CCC3)cc(OC)c1	.	i
O=C(Nc1ccccc1C(F)(F)F)c1ccc(=O)n(Cc2ccccc2F)c1	+	i
COc1ccc(-c2ccc(N3CCC(C(=O)N4CCN(C)CC4)CC3)nn2)cc1	i	i
O=C(C1CC1)N1CCc2ccc(NS(=O)(=O)c3ccc4c(c3)OCCO4)cc21	i	i
CCS(=O)(=O)N1CCN=C1SCc1ccc(Br)cc1	i	.
COCCCNC(=O)c1nn(-c2ccc(F)cc2)cc1OC	i	i
NC(=O)c1ccc(NC(=O)Cc2csc(NC(=O)c3ccc[nH]c3=O)n2)cc1	i	i
COc1ccc(S(=O)(=O)NCc2ccccc2)cc1N(C)S(=O)(=O)c1ccc(Cl)cc1	+	.
Cn1c(=O)c2c(nc(N3CCOCC3)n2CCCc2ccccc2)n(C)c1=O	i	.
COc1ccc(S(=O)(=O)CCC(=O)Nc2cc(C)cc(C)c2)cc1	i	i
Cc1nc(NCC2CCCO2)nc(Nc2ccc(F)cc2)c1[N+](=O)[O-] (configuration not stated)	i	i
CCc1nc(SCC(=O)N(CC)CC)c(C#N)c2c1CCCC2	+	.
CCOc1ccc2nc(N(CCN3CCOCC3)C(=O)c3cccc(SCC)c3)sc2c1	i	.
CC(C)(C)NC(=O)NCCC1CCCCN1S(=O)(=O)c1ccccc1 (configuration not stated)	+	.
COC(=O)c1c(NC(=O)Cc2ccc(F)cc2)sc2c1CCN(C(C)C)C2	+	i
O=C(Nc1ccc(F)cc1F)c1ccc(=O)n(Cc2ccc(C(F)(F)F)cc2)c1	+	i
COC(=O)Cn1c(=NC(=O)c2cc(C)no2)sc2ccccc21	i	i
COc1ccc(CCNC(=O)CC2CCCCN2S(=O)(=O)c2ccc(OC)cc2)cc1 (configuration not stated)	i	.
Cc1cc(C(=O)Nc2sc3c(c2-c2nc4ccccc4s2)CCN(Cc2ccccc2)C3)on1	+	.
CN(C)C(CNC(=O)C1(c2ccccc2)CCOCC1)c1ccsc1 (configuration not stated)	i	i
SMILES	GluA2 TARP mod	GIRK2 activator
CCOc1cccc(CNc2c(C(=O)OC)c(=O)[nH]c3c(Cl)cccc23)c1	i	.
COc1ccc(S(=O)(=O)NCC#CCN2CCc3ccccc3C2)cc1C	+	i
O=C(c1ccc(Br)o1)N1CCC(Cn2cnc3ccccc32)CC1	+	i
O=C(CSc1ccc(F)cc1)NCC1CCN(C(=O)c2ccccc2F)CC1	+	i
O=C(NCCc1ccc(F)cc1)Nc1ccc([N+](=O)[O-])cc1	+	.
COc1ccc(-c2nnc(NC(=O)c3ccc(S(=O)(=O)C(C)C)cc3)o2)cc1OC	+	i
Cc1cc([N+](=O)[O-])ccc1NC(=O)c1ccc(=O)n(Cc2cccc(C(F)(F)F)c2)c1	+	i
COc1ccc(C2NC(=O)NC(C)=C2C(=O)OCc2ccccc2)c(OC)c1 (configuration not stated)	+	.
Cc1ccc(S(=O)(=O)NC2CC(C)(C)NC(C)(C)C2)cc1	i	.
CCOc1ccc(NC2=C/C(=N/S(=O)(=O)c3ccc(OC)cc3)c3ccccc3C2=O)cc1	i	.
O=C(CS(=O)(=O)c1ccc(Cl)s1)Nc1cccc(C(F)(F)F)c1	+	i
O=C(O)COc1ncnc2ccccc12	i	i
COc1ccc(S(=O)(=O)Nc2ccc3c(c2)N(C(=O)C(C)(C)C)CC3)c(C)c1	i	i
COc1ccc(CCS(=O)(=O)NCC2CCN(C(=O)c3ccccc3F)CC2)cc1	+	i
Cc1cc(C)n(-c2ccc(N3CCN(C(=O)COc4ncccn4)CC3)nn2)n1	.	i
COc1cccc(-c2cc(C(=O)NC3CC3)c3c(C)nn(C4CCS(=O)(=O)C4)c3n2)c1 (configuration not stated)	i	i
COc1ccccc1CCNC(=O)c1cnn2c(C(F)F)cc(C)nc12	+	.
Cc1cccc2sc(N(CCN3CCOCC3)C(=O)c3ccc([N+](=O)[O-])s3)nc12	i	i
CCn1c(N/N=C/c2ccc(OC)c(OC)c2)nc2c1c(=O)[nH]c(=O)n2C	i	.
C=CCN1CC(c2nc3ccccc3n2Cc2c(F)cccc2Cl)CC1=O (configuration not stated)	i	.
Brc1cccc(-c2nnc3sc(-c4cccnc4)nn23)c1	+	i
COc1ccccc1NC(=O)CCc1csc(NC(=O)c2ccccc2)n1	i	i
O=C(Cn1cnc(-c2cccs2)cc1=O)NCC(F)(F)F	+	i
COC(=O)c1ccccc1C(=O)N(CC1CCCO1)c1nc2c(F)cccc2s1 (configuration not stated)	i	.
Cc1cc(C)c(S(=O)(=O)NCC2CCN(C3CCCC3)CC2)cc1C	i	i
SMILES	GluA2 TARP mod	GIRK2 activator
COc1ccc(S(=O)(=O)N2CCCCC2CC(=O)NCCc2ccc(Cl)cc2)cc1 (configuration not stated)	i	.
COC(=O)c1cc(-c2ccc(NC(C)=O)cc2)nc2c1c(C)nn2C1CCS(=O)(=O)C1 (configuration not stated)	.	i
COCCNC(=O)Nc1cc(OC)cc2cccnc12	i	i
O=C(NCCOc1ccccc1)c1ccccc1C(=O)c1ccccc1	i	i
CCCCS(=O)(=O)N1CCN(c2ccc(Nc3cccc(C)n3)nn2)CC1	+	i
Cc1ccnc(Oc2ccc(C(=O)NCCNc3cc(N4CCOCC4)nc(C)n3)cc2)n1	i	i
Cc1ccc(C(CNC(=O)NC2CCCCC2)N2CCOCC2)cc1 (configuration not stated)	+	i
CC(C)Cn1c(SCC#N)nc2cc(C(=O)NC(C)C)ccc2c1=O	i	.
CCOC(=O)N1CCN(C(=O)C2CN(c3nc4c(C(F)(F)F)cccc4s3)C2)CC1	i	i
Cc1cccn2c(=O)c(C=NCCO)c(NCc3ccco3)nc12	+	.
COc1ccc(NC(=O)NCC(O)Cc2ccccc2)cc1OC (configuration not stated)	i	i
Cc1ccc(-c2ccc(=O)n(CCCC(=O)N3c4ccccc4CC3C)n2)cc1 (configuration not stated)	+	i
CN(C)C(CNC(=O)c1cccc2ccccc12)c1ccccc1 (configuration not stated)	i	.
COc1ccc(F)cc1S(=O)(=O)N1CCN(Cc2nc(-c3ccccc3)cs2)CC1	i	i
CCOc1cc(/C=C/c2ccc3cccc(O)c3n2)cc(Br)c1O	i	.
O=C(c1cccc([N+](=O)[O-])c1)N(CCN1CCOCC1)c1nc2ccc(F)cc2s1	i	.
O=C(NCC1CCCO1)c1nn(-c2ccc(F)cc2)cc1OCc1ccccc1 (configuration not stated)	i	i

Source: PubChem
